This is an account of results in PubChem BioAssay (Tox21).

“And” between values parts separate entries of the source, which are not always exact repeats. Equal entries are not always repeated. Records with an inconclusive call do not appear. Entries that show only a call come without a potency. Unmarked numbers belong to inactive results. The source made the active and inactive calls. The call rests on the fitted dose curve.
Potency means the concentration at half of the fitted maximal effect.

This assay is described as follows: qHTS assay to identify small molecule agonists of H2AX - cell viability counter screen (AID 1224847). Further: nearly all actives have a fitted effect of over 30% in size. On activity change, negative = cytotoxicity: top concentration of the series differs between compounds. To be noted: CHO-K1 viability, CellTiter-Glo luminescence, 3 h; series mostly up to 154 µM. From the text:
National Center for Advancing Translational Sciences [NCATS]
NIH Chemical Genomics Center [NCGC]
U.S. Environmental Protection Agency [EPA]
National Institutes of Environmental Health Sciences [NIEHS]
National Toxicology Program [NTP]
U.S. Food and Drug Administration [FDA]
HTRF phospho-H2AX (Ser139) assay (Cisbio Bioassays, US) enables the quantitative detection of the histone variant H2AX when phosphorylated on serine 139. When double-stranded DNA breaks, either by ionizing radiation or endogenous physiological processes, H2AX becomes phosphorylated at Ser139. This phospho-Ser139 serves as a sensitive biomarker for the detection of such breaks, localizing the site of DNA repair. So, HTRF phospho-H2AX Ser139 is a pertinent assay to study genome stability, the cell cycle, DNA repair, and it serves as a biomarker for cancer, and to understand aging. Wild type CHO-K1 cells were used to identify the inducers of Phospho-H2AX Ser 139 from the Tox21 compound collections. Also cytotoxicity of the Tox21 10K compound library against the CHO-K1 cell line was tested by measuring the cell viability using CellTiter-Glo assay (Promega, Madison, WI).
Tox21 Assay Protocol Summary:
The CHO-K1 cells suspended in culture medium containing 10% FBS were dispensed at 1000 cells/ 3 ul/well in 1536-well white wall/solid bottom plates (Greiner Bio-One North America, NC) using a Multidrop Combi (Thermo Fisher Scientific Inc., Waltham, MA). After the assay plates were incubated at 37C overnight, 23 nl of compounds at 15 concentrations (from 5-48 columns) or positive control (from 1 to 4 columns) were transferred to the assay plates using a Pintool station (Wako, San Diego, CA) into each well resulting in a final DMSO concentration of 0.76%. After 3hr incubation at 37C, 3 uL/well CellTiter-Glo luminescent cell viability reagent (Promega Corporation, Madison, WI) was added using a Flying Reagent Dispenser (FRD) (Aurora Discovery, CA). After incubation at room temperature for 30 min, the luminescence intensity was read using a ViewLux plate reader (PerkinElmer, Waltham, MA).
For `O=C(O)c1ccc2cc(C(=O)O)ccc2c1`, the Potency entry was “inactive”. For the molecule `C#Cc1ccc(-c2ccccc2F)cc1`, the Potency entry was “inactive”. The same measure, in the same setting: then `Clc1nnc(Cl)c2ccccc12`, with “inactive”; and `CC(CCc1ccccc1)NCC(O)c1ccc(O)c(C(N)=O)c1` (stereo not given), with “inactive”.

As to `CCN(CC)c1ccc2c(-c3ccc(S(=O)(=O)O)cc3S(=O)(=O)[O-])c3ccc(=[N+](CC)CC)cc-3oc2c1`, the Potency was 20.7 µM (active).

As to `CCCCC/C=C\C/C=C\CCCCCCCC(=O)O`, the Potency entry was “inactive”. On to `Clc1ccnc(Cl)n1`, for which the Potency entry was “inactive”. Still for that read-out and setting: then `CCCC(=O)OCCc1ccccc1`, with “inactive”; and `Nc1ccc(C(=O)O)c(O)c1`, with “inactive”. Take `CC(C)OC(=O)C(O)(CC(=O)O)CC(=O)O`: the Potency entry is “inactive”. Regarding `CC(C)(C)c1csc(-c2cc3cc(OCc4ccccc4CC(=O)O)ccc3o2)n1`, the Potency was 113 µM (active). In the case of `CC(CO)Oc1ccccc1` (stereo not given), the Potency result was “inactive”. As to `O=C1c2ccccc2C(=O)N1SC1CCCCC1`, the Potency is 89.7 µM (active) and 89.8 µM (active). In the case of `NC[C@H]1O[C@H](O[C@H]2[C@H](O[C@@H]3O[C@H](CO)[C@@H](O)[C@H]3O)C(O)[C@H](N)C[C@@H]2N)[C@H](N)[C@@H](O)[C@@H]1O` (stereo not given in full), the activity change, negative = cytotoxicity was -3.49% [at 14 µM].

As to `Cc1cccc2cccnc12`, the Potency result was “inactive”. The same measure, in the same setting: next, `CCCCCc1ccc(Cl)cc1`: “inactive”; `OCC(F)(F)F`: “inactive”. Take `c1ccc(SSc2ccccc2)cc1`: the Potency entry is “inactive”. `CC1=CCC(=C(C)C)CC1`: the Potency result was “inactive”. `S=c1nccc[nH]1`: the Potency entry was “inactive”. Same read-out and setting: then `COc1ccc(-c2coc3cc(O)ccc3c2=O)cc1`, with “inactive”.

For the molecule `CC(C)NC[C@@H](O)COc1ccc(CC(N)=O)cc1`, the Potency result was “inactive”. Take `O=C(/C=C/c1ccccc1)OC/C=C/c1ccccc1`: the Potency result was “inactive”. As to `CCN(CC)C(=O)c1cc(S(=O)(=O)Cc2ccccc2)c(N2CCC(c3ccccc3)CC2)cc1N(CC)CCN(C)C`, the Potency is 31.5 µM (active).

Turning to `CCC(C)(CCC(C)C)C(=O)[O][Sn]([CH3])([CH3])[O]C(=O)C(C)(CC)CCC(C)C` (stereo not given), the Potency entry is “inactive”.

For the molecule `CC(C)CCOC(=O)/C=C/c1ccccc1`, the Potency entry is “inactive”. For the molecule `O=C(O)Cc1ccc2c(c1)C(=O)c1ccccc1CO2`, the Potency entry is “inactive”. For the molecule `CCC(C)n1ncn(-c2ccc(N3CCN(c4ccc(OC[C@H]5CO[C@](Cn6cncn6)(c6ccc(Cl)cc6Cl)O5)cc4)CC3)cc2)c1=O` (stereo not given in full), the Potency entry was “inactive”. With `CC1(C)CC(O)CC(C)(C)N1`, the Potency entry is “inactive”. For the molecule `S=C([S-])NCCNC(=S)[S-].S=C([S-])NCCNC(=S)[S-].[Mn+2].[Zn+2]`, the Potency result is “inactive”. In the case of `CCCCNS(=O)(=O)c1ccc(C)cc1`, the Potency result is “inactive”.

With `CC(C)(C)CC(C)(C)c1ccc(Nc2ccc(C(C)(C)CC(C)(C)C)cc2)cc1`, the activity change, negative = cytotoxicity is 0.45% [at 14 µM]. Regarding `Nc1nc2c(ncn2COCCO)c(=O)[nH]1`, the Potency entry was “inactive”. The same measure, in the same setting: next, `CC[C@H](C)COC(=O)/C=C/c1ccc(N=Cc2ccc(OC)cc2)cc1`: 89.7 µM (active); `Cc1ccc(O)c(N)c1`: “inactive”; `COc1cc(C)ccc1O`: “inactive”. Still for that read-out and setting: then `CNc1ccc([N+](=O)[O-])cc1`, with “inactive”; and `Sc1nc2ccccc2s1`, with “inactive”; and `CC(C)(c1cc(Br)c(OCC(Br)CBr)c(Br)c1)c1cc(Br)c(OCC(Br)CBr)c(Br)c1` (stereo not given), with “inactive”.

Turning to `Nc1ccc(NCCO)c([N+](=O)[O-])c1`, the Potency was 80 µM (active).
